In the library only some 16% were active in any assay of this set; here they are far more common.
uPA generation = qHTS for Inhibitors of Cell Surface uPA Generation | cell surface uPA generation assay, qHTS | Potency, µM (series often up to 38.3 µM), inactives show at the top dose activity change, negative = inhibition, usual class: inhibitors | actives 0.31% (n = 330,000) | AID 540303, 2011; active = well fitted inhibition curve with a large enough effect; inconclusive = small, poorly fitted or top-dose-only effect; inactive = no such curve, though single readings can be large or run the other way; tested in mouse RAW 264.7 cells; note: potency is the fitted concentration of half-maximal effect; % is set by controls: 0 for no effect and ±100 for the full control effect; nearly all actives have a fitted effect of over 55% in size
TDP1 inh = qHTS Assay for Inhibitors of Tyrosyl-DNA Phosphodiesterase (TDP1) | Tyrosyl-DNA phosphodiesterase 1 (Homo sapiens), Q9NUW8 | recombinant TDP1, AlphaScreen DNA substrate cleavage | Potency, µM (doses to about 130 µM), inactives show top-dose activity change, negative = inhibition, most hits filed as inhibitors | actives 0.28% (n = 350,000); note: potency is the fitted concentration of half-maximal effect; % is set by controls: 0 for no effect and ±100 for the full control effect; nearly all actives have a fitted effect of over 40% in size
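Recombinant E. coli-expressed Tdp1 (1 nM) preincubated with compound 15 min at RT, then 5'-biotin/3'-phosphotyrosine-FITC DNA substrate (15 nM) added for 5 min. AlphaScreen beads (10 ug/ml) added, 10 min RT; tyrosine-FITC cleavage read as signal loss.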
TDP1 cell CPT = qHTS for Inhibitors of human tyrosyl-DNA phosphodiesterase 1 (TDP1): qHTS in cells in presence of CPT | chicken DT40 Tdp1-/-;hTDP1 cells + 20 nM CPT, ATP luminescence, 48 h | Potency, µM (highest dose often 46.2 µM), without a hit: at the top dose activity change, negative = growth inhibition, usual class: inhibitors | actives 12% (n = 420,000) | AID 686979, 2013; note: potency is the fitted concentration of half-maximal effect; % is set by controls: 0 for no effect and ±100 for the full control effect; nearly all actives have a fitted effect of over 55% in size
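Chicken DT40 Tdp1-/- cells stably complemented with human TDP1 were seeded at 400 cells/well in medium containing 20 nM camptothecin, exposed to pin-transferred compounds, and grown at 37 °C for at least 48 hr. Viability was read as ATP luminescence.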
miR-21 reporter = qHTS Assay for Modulators of miRNAs and/orActivators of miR-21 | HeLa miR-21 FLuc reporter, luciferase, 48 h | Potency, µM (doses to about 38.3 µM), without a hit: top-dose activity change, positive = activation, usual class: activators | 340,000 tested, under 10 active | AID 2288, 2010;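 note: % of control where 0% means no effect; miR-21 action dims this reporter so a rising signal means less miR-21 action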
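HeLa cells endogenously expressing miR-21, stably carrying CMV-driven firefly luciferase with a downstream miR-21 binding site, 2000 cells/well. Titrations up to approximately 40 uM, 48 hours; luciferase luminescence read.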
DT40 TDP1 no CPT = qHTS for Inhibitors of human tyrosyl-DNA phosphodiesterase 1 (TDP1): qHTS in cells in absence of CPT. DT40 Tdp1-/- hTDP1 cells, no CPT, ATP luminescence, 48 h. Potency, µM (top dose mostly 46.2 µM), for the others: at the top dose activity change, negative = growth inhibition, actives largely listed as inhibitors. actives 15% (n = 420,000). AID 686978, 2013; note: potency is the fitted concentration of half-maximal effect; % is set by controls: 0 for no effect and ±100 for the full control effect; nearly all actives have a fitted effect of over 55% in size
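Stably hTDP1-transfected Tdp1-null chicken DT40 cells were treated with library compounds minus camptothecin and grown for at least 48 hr at 37 °C, after which cellular ATP was quantified by luminescence.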
The depositor's hits bear a star; u = inconclusive; x = no result given; [ ] = remark or other dose. Unless noted, calls come from the whole dose curve; as a rule, active = well fitted curve in the direction sought with a large enough effect; inconclusive = small, poorly fitted or top-dose-only effect, or another doubt; inactive = no such curve, though single readings can be large; an effect the other way counts as inactive or inconclusive.

SMILES	uPA generation	TDP1 inh	TDP1 cell CPT	miR-21 reporter	DT40 TDP1 no CPT
CCOc1cc(NC(=O)C2CCCO2)c(OCC)cc1NC(C)=O (stereo unspecified)	10%	0%	-10%	-9%	-10%
COC(=O)c1c(N)n(-c2ccc(NC(C)=O)cc2)c2nc3ccccc3nc12	-6%	2%	23µM*	0%	21µM*
CCOc1ccc(C(=O)NCC(=O)N2CCN(Cc3ccccc3)CC2)cc1	4%	2%	-6%	x	-26%
CC(C)C[C@@H](CN1CCC[C@H]1CN1C(=O)C(=O)NC[C@@H]1Cc1ccc(O)cc1)N1C[C@H](Cc2ccc(O)cc2)N(CC2CCCCC2)C(=O)C1=O	x	x	0%	x	-2%
CCOC(=O)c1cnc(-n2nc(C)cc2C)[nH]c1=O	-1%	x	u	1%	9%
Cn1c(SCCN2CCOCC2)nc2sc3c(c2c1=O)CCCC3	-17%	6%	4%	-9%	-25%
CCc1c(C(C)S(=O)(=O)c2ccc(C)cc2)[nH]c(=O)n1-c1ccc(C)cc1 (stereo unspecified)	-1%	6%	u	2%	29µM*
CCOC(=O)C1CCN(C(=O)C2CC(=O)N(c3ccc4c(c3)OCCO4)C2)CC1 (stereo unspecified)	-4%	3%	-14%	-6%	19%
Cc1csc(NC(=O)CSc2nc3[nH]c(=O)cc(O)c3s2)n1	-1%	x	21µM*	x	15µM*
Cc1cccc(-n2nc([N+](=O)[O-])c(=NC3CCN(Cc4ccccc4)CC3)n2O)c1	2.8µM*	1%	8.2µM*	14%	12µM*
CC(=O)c1ccc(NC(=O)CSc2nc(-c3cccc(F)c3)nc3c2c(=O)n(C)c(=O)n3C)cc1	x	5%	16%	-4%	-13%
CC1=C(C(=O)Nc2ccc(Cl)cc2)C(c2ccccc2F)n2nc(SCc3cccc(Cl)c3)nc2N1 (stereo unspecified)	x	0%	u	-2%	23µM*
CS(=O)(=O)c1cccc(C(=O)Nc2ccccc2Cc2ccccc2)c1	0%	4%	0%	-1%	-27%
COCC(=O)Nc1cc(C(=O)N2CCN(c3ccccc3)CC2C)c2c(c1)nc(-c1ccncc1)n2C (stereo unspecified)	x	x	-6%[9.04 µM]	x	-15%
CN(c1ccccc1C(N)=O)S(=O)(=O)c1ccccc1	-8%	0%	3%	-2%	-14%
CCN1C(=O)[C@H]2[C@@H](c3ccc(-c4ccc(OC)cc4)cc3)N3CCC[C@@]3(C(=O)OC)[C@H]2C1=O	-3%	-6%	u	x	15µM*
Cc1oc2ncn(C)c(=O)c2c1C(=O)Nc1ccc(F)cc1	x	6%	-1%	5%	-20%
O=C(Nc1ccc2c(c1)OCO2)C(c1ccc(Cl)cc1)N1CCC2(CC1)OCCO2 (stereo unspecified)	5%	4%	-8%	-10%	-9%
Cc1cc(NC2CCCCC2)n2c(n1)nc1ccccc12	8%	5%	-10%	-2%	u
O=C(NN1C(=O)CSC1=S)c1cccnc1	-4%	6%	3%	4%	8%
Cc1cc(F)ccc1-c1cc(C(=O)NCC2CCCCC2)[nH]n1	x	x	21µM*	x	u
COc1ccc(CCC(C)NCc2cccc(Br)c2)cc1 (stereo unspecified)	-22%	5%	u	0%	u
COc1ccc(S(=O)(=O)N(CC(N)=O)C2CCCCC2)cc1Cl	-5%	5%	23µM*	-8%	u
Nc1nc(Cl)nc2c1ncn2[C@H]1C[C@H](O)[C@@H](CO)O1	0.32µM*	3%	0.18µM*	1%	0.21µM*
CC(C)CCn1c(CN2CCN(c3cccc(Cl)c3)CC2)nc2c1c(=O)n(C)c(=O)n2C	-1%	x	u	3%	23µM*
O=c1cc(Nc2ccc3c(c2)OCCO3)[nH]c(=O)n1C1CCCCC1	u	0%	15µM*	12%	16µM*
COc1ccc(-c2ccc(C(=O)O)o2)c([N+](=O)[O-])c1	1%	-3%	-1%	-4%	-4%
Cc1nc2c(ccc3nc(NC(=O)C(c4ccccc4)c4ccccc4)sc32)s1	4%	5%	7.3µM*	0%	7.3µM*
O=C(O)C1CC=CCC1C(=O)N1CCN(c2nc(-c3ccccc3)c3ccccc3n2)CC1 (stereo unspecified)	4%	-5%	18µM*	-16%	u

High-throughput results (PubChem BioAssay)
